# Only some compounds are listed: those with a hit (about 1.8% of all), similar ones and a draw of the others.
# Myeloid diff 2: compounds promoting myeloid differentiation; hit rate 1% among 360,000; AID 624256; ER-HoxA9 myeloid progenitors, lysozyme-GFP differentiation, flow cytometry; calls only at 10 µM;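 active = normalized GFP-positive differentiation at or above the plate's own cutoff, the solvent-only control mean plus 3 SD; inconclusive = no clear call, values can overlap the other calls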;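 also: cells exposed to compound for four days before flow analysis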
# GC-A act: GC-A (human) enzyme activation; P16066; HEK293 GC-A cells, cGMP TR-FRET, EC30 ANP; 0% at EC30 ANP, 100% saturating ANP; activation, % at 10 µM; hit rate 0.14% among 370,000; AID 1671463; in the data active = activation above about 40%
# GC-B act: GC-B (human) receptor activation. activation, % at 10 µM. HEK293-GC-B cells, CNP EC30, cGMP TR-FRET; 0% at EC30 CNP, 100% saturating CNP. hit rate 0.11% among 370,000. AID 1920062;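 active = activation at 10 µM reaching about 35% in either raw or pattern-adjusted values, limit read from the data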
# Target sequence (P20594 whole entry, looked up): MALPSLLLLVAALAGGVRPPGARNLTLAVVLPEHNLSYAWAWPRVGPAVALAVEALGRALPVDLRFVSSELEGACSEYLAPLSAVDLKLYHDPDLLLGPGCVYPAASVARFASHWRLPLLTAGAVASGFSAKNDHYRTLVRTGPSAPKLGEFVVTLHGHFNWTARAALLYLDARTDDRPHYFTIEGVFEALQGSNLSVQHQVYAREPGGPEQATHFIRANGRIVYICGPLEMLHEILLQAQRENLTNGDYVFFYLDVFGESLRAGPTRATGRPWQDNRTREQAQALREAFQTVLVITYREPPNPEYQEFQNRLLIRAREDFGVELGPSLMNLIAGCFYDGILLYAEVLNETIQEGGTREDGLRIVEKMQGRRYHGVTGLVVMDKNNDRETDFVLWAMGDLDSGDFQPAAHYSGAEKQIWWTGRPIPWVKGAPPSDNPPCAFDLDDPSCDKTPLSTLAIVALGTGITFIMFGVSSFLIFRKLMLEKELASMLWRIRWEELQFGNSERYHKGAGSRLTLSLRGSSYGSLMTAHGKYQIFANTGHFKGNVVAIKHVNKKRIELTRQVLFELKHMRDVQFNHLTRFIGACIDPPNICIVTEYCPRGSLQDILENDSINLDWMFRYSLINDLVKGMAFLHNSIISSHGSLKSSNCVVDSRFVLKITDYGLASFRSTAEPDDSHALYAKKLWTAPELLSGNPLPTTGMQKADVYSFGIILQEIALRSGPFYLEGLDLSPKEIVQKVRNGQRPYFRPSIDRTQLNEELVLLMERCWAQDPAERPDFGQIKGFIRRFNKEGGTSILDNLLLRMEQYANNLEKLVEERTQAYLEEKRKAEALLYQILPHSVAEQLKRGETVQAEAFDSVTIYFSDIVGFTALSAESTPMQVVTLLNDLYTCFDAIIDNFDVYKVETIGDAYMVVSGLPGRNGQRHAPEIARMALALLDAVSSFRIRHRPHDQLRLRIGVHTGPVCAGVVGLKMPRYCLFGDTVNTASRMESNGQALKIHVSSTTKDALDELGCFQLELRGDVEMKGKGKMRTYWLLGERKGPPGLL
# Granule exo inh: blocks lytic granule exocytosis; TALL-104 LAMP-1 surface exposure, flow cytometry; cells stimulated with thapsigargin and PMA; inhibition, % at 10 µM; hit rate 0.66% among 360,000;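 active = inhibition above about 55%, limit read from the data; inconclusive = no clear call, values can overlap the other calls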
# Exocytosis CP01: blocks lytic granule exocytosis. TALL-104 cells, LAMP-1 externalization, flow cytometry; stimulated with PMA plus thapsigargin. hit rate 11% among 1,500. AID 651954. shares compounds with Granule exo inh. inhibition, % at 10 µM; in the data active = inhibition above about 60%;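 also: 0% = stimulated vehicle wells and 100% = unstimulated wells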
# * hit, by the source's call; i = inactive; u = inconclusive; x = no result given; + = active, no number.
SMILES,Myeloid diff 2,GC-A act,GC-B act,Granule exo inh,Exocytosis CP01
C[C@@H]1CCCCO[C@@H](CN(C)C(=O)Nc2ccc3c(c2)OCO3)[C@@H](C)CN([C@H](C)CO)C(=O)c2cc(NC(=O)Nc3ccc(C(F)(F)F)cc3)ccc2O1,x,0.6,1.6,x,x
COc1ccccc1C(=O)Nc1ccccc1SC(=O)c1ccccc1OC,i,1.0,-11.2,91.1*,33.4
Cc1ccccc1OCCn1c(=O)oc2ccccc21,i,0.2,-1.5,45.1,x
CC(C)Cn1c(N)c(S(=O)(=O)c2cccs2)c2nc3ccccc3nc21,i,-7.4,-8.2,80.0*,-11.4
COC1CCCN(Cc2cn(C)nc2-c2ccc(Oc3ccccc3)cc2)C1 (stereo not given),i,1.6,-5.4,0.4,x
O=C(Nc1ccc(Br)cc1)O[C@@H]1CC[C@@]23CCCN2C(=O)CCC[C@H]3C1,x,0.1,-11.2,x,x
CCO[C@@H]1OC(C(=O)N2CCCCCCC2)=C[C@H](C2CCCCC2)[C@H]1CCCO,i,-10.8,-9.4,10.8,x
CN(C)C(=O)c1c2c(nc3ccccc13)CCCC2,i,4.3,0.3,107.4*,-10.6
COc1cc(C)c(CN2CCC(Cc3ccccc3)CC2)cc1C,i,-7.1,0.8,55.6*,-12.5
CCN1CCN(c2ccc(NC(=O)CCc3c(C)nc4c(-c5ccc(F)cc5)c(C)nn4c3C)cc2)CC1,i,-10.5,-4.4,57.2*,-10.2
Cc1ccc(C)c(N2CCN(C(=O)c3ccc(CS(=O)Cc4cccc(Cl)c4)o3)CC2)c1 (stereo not given),i,-6.8,-5.0,57.7*,-4.7
CCOC(=O)C1=CCN(S(=O)(=O)c2ccccc2C)C1c1ccc(Cl)cc1 (stereo not given),i,-13.8,-12.4,2.9,x
CC(C)(C)C1CCC(OCC(O)CN2CCN(Cc3ccccc3)CC2)CC1 (stereo not given),i,1.6,3.7,71.6*,-3.0
Cc1ccc(-c2cc(C(=O)Nc3cccnc3)c3ccccc3n2)o1,i,15.2,5.4,82.2*,-11.6
Cc1ccc(S(=O)(=O)Nc2c(O)ccc3ccccc23)cc1,i,x,x,81.9*,-11.5
CCOC(=O)C1(C)CCCN(C(=O)c2ccc3ccccc3c2)C1 (stereo not given),i,0.8,3.7,2.5,x
COc1ccc(/C=N/NC(=O)c2ccc(N(C)S(=O)(=O)c3ccccc3)cc2)cc1,i,-9.4,-0.2,1.0,x
CC(C)CCNC(=O)CSc1nc2c(c(=O)[nH]1)CCC2,x,2.4,-2.2,x,x
O=C(NCCc1c[nH]c2ccccc12)c1ccc2c(c1)ncn2C1CCCCC1,x,1.4,2.4,x,x
COc1ccccc1N(C)S(=O)(=O)c1ccc(Cl)c(C(=O)OCc2c(C)noc2C)c1,i,-2.8,-0.7,76.0*,23.5
O=C(CN1CCN(Cc2cccc3ccccc23)CC1)NCCc1ccccc1,i,-6.7,-0.4,77.6*,-13.3
O=C(CNS(=O)(=O)c1c(F)cc(F)cc1Br)OCC(=O)N1CCCC1=O,i,-0.6,-2.0,61.2*,-3.9
CCN(CCC(=O)Nc1cc(OC)ccc1OC)Cc1ccccc1,x,-8.1,-9.9,x,x
N#Cc1c(NCCN)nc(-c2ccco2)c2c1CCCC2,i,-13.6,-3.4,-2.5,x
COc1ccc(CC(N)c2csc(NC(=O)Nc3ccccc3Oc3ccccc3)n2)cc1 (stereo not given),i,-3.7,-0.1,1.3,x
SMILES,Myeloid diff 2,GC-A act,GC-B act,Granule exo inh,Exocytosis CP01
CCN(CC)CCn1c(=N)n(CC(=O)c2ccc(Br)s2)c2ccccc21,i,-7.2,-9.6,79.4*,-0.3
Cc1ccc2c(c1)N(CCCC(=O)NCc1cccs1)C(=O)CO2,x,1.1,9.7,x,x
CCc1ccccc1N(C)S(=O)(=O)c1ccc(-c2cc(C)no2)s1,u,2.1,-5.7,68.4*,-9.7
Cc1ccc(NC(=O)c2cc(-c3ccc(C)o3)nc3ccccc23)cc1,i,14.2,10.0,84.0*,-12.0
CCCN1CCS(=O)(=O)N(Cc2cn(Cc3ccccc3)nn2)C(C(=O)OC)C1 (stereo not given),x,0.0,-1.3,x,x
C=CCNc1ccc2c(c1)OC[C@@H](CC(C)C)NS2(=O)=O,x,0.6,0.4,x,x
COc1ccc(C(=O)C2CCCN(C(=O)c3cccnc3OC)C2)cc1F (stereo not given),i,-2.1,-4.3,76.7*,-14.9
CCCCCCN1CCN(C2CN(Cc3cn(Cc4cccc(C(F)(F)F)c4)nn3)S(=O)(=O)C2)CC1 (stereo not given),i,-4.7,-3.2,9.3,x
COC(=O)CNC(c1ccccc1)c1cc(Br)ccc1NC(=O)CCN1CCOCC1 (stereo not given),i,-28.6,-14.0,77.5*,-4.8
CCC(=O)OCc1c(C(F)(F)F)nn(C)c1Sc1ccc(Cl)cc1,i,-3.6,-9.2,0.5,x
COc1ccc(N2C(=O)CC(Sc3nnc(-c4ccccc4)o3)C2=O)cc1 (stereo not given),i,8.8,-6.7,57.1*,86.9*
Cc1ccc(CN2C(=O)c3ccccc3NC2c2cc(Br)ccc2O)cc1 (stereo not given),i,-7.6,-4.8,74.1*,-2.4
Clc1ccc(CNc2ccc(N3CCN(Cc4ccccc4)CC3)cc2)cc1,i,8.8,0.5,66.8*,-13.4
CCCCCCCN1CCC(=O)N([C@H](CO)CC(C)C)CC1,i,1.2,1.3,81.3*,-13.3
Cn1cccc1C(=O)N1CCN(S(=O)(=O)c2cccs2)CC1,x,1.0,-0.2,x,x
CC1Cc2ccccc2N1CC(=O)Nc1cc(S(=O)(=O)N2CCOCC2)ccc1Cl (stereo not given),i,-2.4,1.3,4.5,x
COc1ccc(NC(=O)CSc2nc3ccsc3c(=O)n2CCC(=O)O)cc1,i,0.6,-0.3,-3.0,x
O=C(NCc1ccccc1)C(C1CC1)n1c(Cc2cc(F)cc(F)c2)nc2ccccc21 (stereo not given),i,-22.8,-11.8,-3.0,x
COc1ccc(C)cc1NC(=O)c1nn(-c2ccccc2)cc1OC,i,-0.6,6.3,100.0*,-0.9
O=C(CCc1ccccc1)Nc1ccc(NC(=O)c2ccco2)cc1,i,-1.2,-1.7,3.2,x
Cc1cc(Br)cn2c(Cc3ccsc3)c(-c3ccco3)nc12,i,11.5,17.8,59.5*,-14.9
CC1(C)CC(=O)C=C(NCC(=O)O)C1,i,2.2,-1.7,-1.5,x
CC(C)(C)c1ccc(C(=O)Nc2cc(Cl)c(F)cc2C(=O)O)cc1,x,2.2,-9.1,x,x
CCOC(=O)c1ccccc1NC(=O)CSc1ccc(-c2ccccn2)nn1,i,-2.3,2.4,105.8*,-14.1
CCn1cc(/C=C(\NC(=O)c2ccccc2OC)C(=O)N2CCOCC2)c2ccccc21,i,-3.7,5.9,1.2,x
COc1ccc(-c2cc(C(=O)OCC(=O)N3CCOCC3)c3ccccc3n2)cc1,i,6.4,-5.1,-13.2,x
CCS(=O)(=O)c1nc(S(=O)(=O)c2ccc(Cl)cc2)c(N2CCC(C(N)=O)CC2)s1,i,2.0,1.9,9.7,x

# Assay outcomes from PubChem BioAssay.
